Measurements taken from PubChem BioAssay (Tox21).
Inconclusive results are not listed. Activity calls are given as the source filed them. Unless noted, calls follow the shape of the full dose curve.

Experiments:
[1] = Nuclear factor erythroid 2-related factor 2/antioxidant responsive element (Nrf2/ARE) small molecule agonists: qHTS cell viability counter screen in human keratinocytes (AID 1919968; active = well fitted curve in the direction sought with a large enough effect in the repeat runs; an effect the other way counts as inactive or inconclusive; also: nearly all actives have a fitted effect of over 55% in size)
In short: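 HaCaT ARE reporter line, 1,500 cells/well; 5 h settle, 37 C/5% CO2; cpd in DMSO pinned; 23 h exposure; CellTiter-Fluor, 1 h; fluorescence.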

[2] = Nuclear factor erythroid 2-related factor 2/antioxidant responsive element (Nrf2/ARE) small molecule agonists: luciferase reporter gene qHTS assay in human keratinocytes (AID 1919969); also: nearly all actives have a fitted effect of over 35% in size
[3] = target: Gonadotropin-releasing hormone receptor (Homo sapiens) (UniProt P30968); experiment: Human gonadotropin-releasing hormone receptor (GnRHR) small molecule agonists, calcium flux assay in GnRHR-HEK293 cells (AID 1920063); also: nearly all actives have a fitted effect of over 35% in size
Gonadotropin-releasing hormone receptor (Homo sapiens), sequence (P30968 whole entry, looked up): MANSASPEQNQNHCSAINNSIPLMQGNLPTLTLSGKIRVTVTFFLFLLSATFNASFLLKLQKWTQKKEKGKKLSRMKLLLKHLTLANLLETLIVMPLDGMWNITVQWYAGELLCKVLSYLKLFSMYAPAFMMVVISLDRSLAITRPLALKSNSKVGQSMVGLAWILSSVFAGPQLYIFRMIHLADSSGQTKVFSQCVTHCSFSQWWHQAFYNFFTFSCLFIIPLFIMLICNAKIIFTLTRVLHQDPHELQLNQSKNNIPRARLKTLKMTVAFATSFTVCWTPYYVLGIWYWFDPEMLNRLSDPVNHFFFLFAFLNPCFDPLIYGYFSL
In short: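 GnRHR-HEK293, 1500 cells/well, 18 h 37 C/5% CO2; Ca dye 1 h 37 C; cpd pinned (DMSO), agonist mode; kinetic FL 480/540, 3 min, 1 s reads; 15 conc, n=3.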

[4] = target: KiSS-1 receptor (Homo sapiens) (UniProt Q969F8); experiment: Human kisspeptin (KISS1R) small molecule agonists, calcium flux assay in KISS1R-HEK293 cells (AID 1920064; active = well fitted curve in the direction sought with a large enough effect in the repeat runs; an effect the other way counts as inactive or inconclusive)
KiSS-1 receptor (Homo sapiens), sequence (Q969F8 whole entry, looked up): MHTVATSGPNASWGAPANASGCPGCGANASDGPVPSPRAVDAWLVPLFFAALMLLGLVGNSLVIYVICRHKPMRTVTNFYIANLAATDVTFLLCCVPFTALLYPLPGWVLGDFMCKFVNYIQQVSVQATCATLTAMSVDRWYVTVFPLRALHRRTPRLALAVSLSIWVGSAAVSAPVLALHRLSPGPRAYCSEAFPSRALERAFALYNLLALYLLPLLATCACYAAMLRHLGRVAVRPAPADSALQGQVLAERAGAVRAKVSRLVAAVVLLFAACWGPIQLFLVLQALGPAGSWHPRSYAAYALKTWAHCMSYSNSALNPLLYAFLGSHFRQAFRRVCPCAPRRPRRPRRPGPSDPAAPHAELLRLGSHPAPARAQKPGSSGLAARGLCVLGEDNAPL
In short: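 Stable human KISS1R HEK293 line; 18 h plating, 37 C/5% CO2; calcium dye 1 h 37 C; compound pin transfer; kinetic fluorescence Ex/Em 480/540, 3 min.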

[5] = G protein-coupled receptor (GPCR) small molecule agonists, calcium flux assay: HEK293 wild type cell line counter screen (AID 1920065)
In short: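 Kinetic fluorescence at Ex/Em 480/540, recorded every second over 3 min, served as the read-out after compound addition. Each compound was tested at 15 concentrations in triplicate on cells pre-loaded with calcium dye for 1 h.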

[6] = p53 small molecule agonists, cell-based qHTS assay with human liver microsomes (AID 1963577);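 also: p53 response element beta-lactamase reporter cells with liver microsomes plus NADPH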
In short: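 With metabolic activation: human liver microsomes (0.5 mg/mL final) plus NADPH (0.5 mg/mL final) added alongside compounds to p53RE-bla cells; 16 h 37 C exposure; beta-lactamase read by LiveBLAzer fluorescence.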

[7] = p53 small molecule agonists, cell-based qHTS assay with rat liver microsomes (AID 1963578)
In short: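 Metabolic activation by rat liver microsomes and NADPH, each 0.5 mg/mL final, added right after compounds to p53RE-bla reporter cells (4,000/well, plated 5 h earlier). 16 h at 37 C, then LiveBLAzer substrate for 2 h at room temperature in the dark; fluorescence read-out.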

[8] = p53 small molecule agonists, cell-based qHTS assay with human liver microsomes: qHTS cell viability counter screen (AID 1963579); also: nearly all actives have a fitted effect of over 45% in size
In short: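 Metabolic activation used human liver microsomes and NADPH, both 0.5 mg/mL final, over 16 hours at 37 C on p53RE-bla cells (4,000/well). Cytotoxicity measured by CellTiter-Glo luminescence, 30 min at room temperature.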

[9] = p53 small molecule agonists, cell-based qHTS assay with rat liver microsomes: qHTS cell viability counter screen (AID 1963580); also: nearly all actives have a fitted effect of over 45% in size
In short: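 p53RE-bla HCT-116 cells (4,000/well) rested 5 h at 37 C, then given Tox21 compounds in DMSO with rat liver microsomes (0.5 mg/mL final) plus NADPH (0.5 mg/mL final) for 16 h at 37 C. Viability read by CellTiter-Glo luminescence after 30 min at room temperature.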

[10] = p53 small molecule agonists, cell-based qHTS assay: qHTS cell viability counter screen (AID 1963581); also: nearly all actives have a fitted effect of over 45% in size
In short: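 HCT-116 p53RE-bla cells, 4,000/well, plated 5 h before compound pin transfer; 16 h at 37 C; bla substrate 2 h RT; then CellTiter-Glo, 30 min RT, luminescence.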

[11] = p53 small molecule agonists, cell-based qHTS assay (AID 1963582; active = well fitted activation curve with a large enough effect in the signal ratio in the repeat runs, not every such curve was filed as active; the % refers to the signal ratio)
In short: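 Reporter line: p53RE-bla. Pre-incubation 5 h, 37 C, 5% CO2; compound (DMSO, pin tool) 16 h, 37 C; B/G FRET substrate 2 h RT; fluorescence intensity read.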

[12] = target: 5-hydroxytryptamine receptor 2A (Homo sapiens) (UniProt P28223); experiment: 5-hydroxytryptamine receptor 2A (HTR2A) small molecule agonists, cell-based qHTS assay (AID 1963587); also: nearly all actives have a fitted effect of over 30% in size
5-hydroxytryptamine receptor 2A (Homo sapiens), sequence (P28223 whole entry, looked up): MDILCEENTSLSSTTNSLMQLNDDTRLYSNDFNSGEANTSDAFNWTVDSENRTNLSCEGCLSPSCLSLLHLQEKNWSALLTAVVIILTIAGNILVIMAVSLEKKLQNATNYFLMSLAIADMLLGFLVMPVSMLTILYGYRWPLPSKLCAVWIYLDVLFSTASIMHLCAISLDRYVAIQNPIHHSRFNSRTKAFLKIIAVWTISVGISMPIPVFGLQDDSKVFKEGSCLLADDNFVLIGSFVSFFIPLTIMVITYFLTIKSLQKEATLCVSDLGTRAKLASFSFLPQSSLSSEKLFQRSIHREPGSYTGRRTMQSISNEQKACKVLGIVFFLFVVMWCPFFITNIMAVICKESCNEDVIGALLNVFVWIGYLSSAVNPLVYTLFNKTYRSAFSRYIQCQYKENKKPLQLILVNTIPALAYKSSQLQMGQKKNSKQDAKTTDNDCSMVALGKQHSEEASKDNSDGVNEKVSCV
In short: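 HTR2A-CHO cells, plated 18 h at 37 C/5% CO2, dye-loaded 1 h at 37 C; compounds in DMSO added by pin tool (agonist mode). Intracellular calcium flux read as kinetic fluorescence on FDSS over 2 min at 1 s intervals.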

[13] = target: Muscarinic acetylcholine receptor M1 (Homo sapiens) (UniProt P11229); experiment: Cholinergic receptor muscarinic 1 (CHRM1) small molecule antagonists, cell-based qHTS assay (AID 1963588); also: nearly all actives have a fitted effect of over 40% in size
Muscarinic acetylcholine receptor M1 (Homo sapiens), sequence (P11229 whole entry, looked up): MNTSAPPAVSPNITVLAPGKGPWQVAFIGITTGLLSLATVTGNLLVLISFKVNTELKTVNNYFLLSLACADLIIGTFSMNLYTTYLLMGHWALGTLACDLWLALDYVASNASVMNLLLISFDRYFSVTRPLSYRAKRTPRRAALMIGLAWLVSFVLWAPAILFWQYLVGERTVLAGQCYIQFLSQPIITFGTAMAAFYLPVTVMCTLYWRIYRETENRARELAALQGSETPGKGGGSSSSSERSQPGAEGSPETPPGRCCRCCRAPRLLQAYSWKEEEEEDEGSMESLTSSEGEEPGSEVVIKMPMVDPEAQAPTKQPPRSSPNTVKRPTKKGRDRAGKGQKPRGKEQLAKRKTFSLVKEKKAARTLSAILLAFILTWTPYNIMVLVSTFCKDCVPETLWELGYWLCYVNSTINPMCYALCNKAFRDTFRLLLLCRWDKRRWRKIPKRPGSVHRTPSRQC
In short: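 CHRM1-CHO calcium-flux assay, antagonist mode. Cells were seeded 18 h, dye-loaded 1 h at 37 C and given compound for 5 min at RT, then acetylcholine was added at 50nM. FDSS fluorescence was read 3 min; 15 concentrations, three runs.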

[14] = target: Muscarinic acetylcholine receptor M1 (Homo sapiens) (UniProt P11229); experiment: Cholinergic receptor muscarinic 1 (CHRM1) small molecule agonists, cell-based qHTS assay (AID 1963589); also: nearly all actives have a fitted effect of over 35% in size
In short: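 Human M1 in stable CHO line; 18 h plating, 1 h dye load 37 C; cpd added (agonist mode); Ca2+ fluorescence kinetic read, 1 s intervals; 15 conc, 3 runs.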

[15] = cAMP Responsive Elements (CRE) small molecule agonists, cell-based qHTS assay (AID 1963590)
In short: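 HEK 293T CRE-bla, 2,000 cells/well, 18 h preincubation 37 C/5% CO2; cpds (DMSO) pinned, 3 h; LiveBLAzer B/G FRET substrate, 2 h RT.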

[16] = cAMP Responsive Elements (CRE) small molecule antagonists, cell-based qHTS assay (AID 1963591; active = well fitted inhibition curve with a large enough effect in the signal ratio in the repeat runs, not every such curve was filed as active; the % refers to the signal ratio)
In short: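 Beta-lactamase reporter read by FRET substrate (LiveBLAzer B/G) after 2 h at room temperature. CRE-bla HEK293T cells had received compound plus 0.25 uM (final) NKH477 for 3 h at 37 °C.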

[17] = target: D(2) dopamine receptor (Homo sapiens) (UniProt P14416); experiment: Dopamine D2 receptor (DRD2) small molecule agonists, cell-based qHTS assay (AID 1963594); also: nearly all actives have a fitted effect of over 35% in size
D(2) dopamine receptor (Homo sapiens), sequence (P14416 whole entry, looked up): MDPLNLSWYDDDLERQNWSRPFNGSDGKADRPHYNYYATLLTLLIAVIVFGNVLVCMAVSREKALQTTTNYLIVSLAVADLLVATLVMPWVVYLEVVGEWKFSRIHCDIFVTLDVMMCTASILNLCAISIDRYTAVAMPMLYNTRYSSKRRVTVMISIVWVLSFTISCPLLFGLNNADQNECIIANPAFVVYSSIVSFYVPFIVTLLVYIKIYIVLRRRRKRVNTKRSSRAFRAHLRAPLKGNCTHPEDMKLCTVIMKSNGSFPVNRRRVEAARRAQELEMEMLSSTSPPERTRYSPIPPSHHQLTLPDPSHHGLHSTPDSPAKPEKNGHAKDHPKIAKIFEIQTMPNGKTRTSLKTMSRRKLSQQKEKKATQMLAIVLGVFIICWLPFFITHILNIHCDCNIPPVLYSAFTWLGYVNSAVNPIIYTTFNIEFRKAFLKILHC
In short: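 HEK293 cells stably expressing DRD2 were cultured 24 h at 37 C, then given Ro20-1724 (0.1 mM final) and compounds for 10 min at room temperature. NKH477 (200nM) was then added for 30 min. cAMP was read by HTRF.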

[18] = target: D(2) dopamine receptor (Homo sapiens) (UniProt P14416); experiment: Dopamine D2 receptor (DRD2) small molecule antagonists, cell-based qHTS assay (AID 1963595; active = well fitted inhibition curve with a large enough effect in the signal ratio in the repeat runs, with a control signal flat; the % refers to the signal ratio)
In short: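 Human DRD2 antagonist qHTS measuring cAMP by HTRF. The cells are exposed to compound for 10 min, then to NKH477 (200 nM) and quinpirole (12 nM) for 30 min at RT, with Ro20-1724 (0.1 mM) present throughout.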

[19] = target: Beta-2 adrenergic receptor (Homo sapiens) (UniProt P07550); experiment: Adrenergic beta2 receptor (ADRB2) small molecule antagonists, cell-based qHTS assay (AID 1963592); also: series mostly up to about 92 µM; nearly all actives have a fitted effect of over 50% in size
Beta-2 adrenergic receptor (Homo sapiens), sequence (P07550 whole entry, looked up): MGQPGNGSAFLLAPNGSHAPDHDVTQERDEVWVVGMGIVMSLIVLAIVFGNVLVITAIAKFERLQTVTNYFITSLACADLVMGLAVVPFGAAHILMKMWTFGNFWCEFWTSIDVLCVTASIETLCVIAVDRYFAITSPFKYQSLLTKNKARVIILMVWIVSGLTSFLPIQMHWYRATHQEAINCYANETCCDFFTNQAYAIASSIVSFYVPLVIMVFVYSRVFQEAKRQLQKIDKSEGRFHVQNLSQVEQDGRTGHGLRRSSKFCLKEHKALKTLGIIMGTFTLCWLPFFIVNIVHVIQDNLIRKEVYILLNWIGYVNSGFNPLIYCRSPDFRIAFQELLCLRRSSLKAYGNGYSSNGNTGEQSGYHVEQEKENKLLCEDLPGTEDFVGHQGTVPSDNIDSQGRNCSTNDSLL
In short: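 Cells (CHO, stable ADRB2 overexpression) incubated 18-20hr at 37C; compounds added from DMSO; agonist mix (1nM isoproterenol, 100uM IBMX, 25uM Ro-20-1724) added; 0.5hr RT; d2-cAMP and anti-cAMP-cryptate added; 1hr RT; 665/615 nm read.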

[20] = target: Beta-2 adrenergic receptor (Homo sapiens) (UniProt P07550); experiment: Adrenergic beta2 receptor (ADRB2) small molecule agonists, cell-based qHTS assay (AID 1963593);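 also: CHO cells stably overexpressing human ADRB2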
In short: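 CHO cells stably over-expressing ADRB2 were plated overnight at 37C, then dosed with compounds plus a stimulation mix containing 100uM IBMX and 25uM Ro-20-1724 for 0.5hr at room temperature. cAMP was measured by HTRF competition, 1hr.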
% is scaled to controls: 0 for no effect and ±100 for the full control effect.

Nc1ccc(NC(=O)c2ccc(N)cc2)cc1
inactive: Potency [1] | Potency [2] | Potency [3] | outcome [4] | outcome [5] | Potency [6] | Potency [7] | Potency [8] | Potency [9] | Potency [10] | Potency [11] | Potency [12] | Potency [13] | Potency [14] | Potency [15] | Potency [16] | Potency [17] | Potency [18]

Cc1cccc(C)c1C
inactive: Potency [1] | Potency [2] | Potency [3] | outcome [4] | outcome [5] | Potency [6] | Potency [7] | Potency [8] | Potency [9] | Potency [10] | Potency [11] | Potency [12] | Potency [13] | Potency [14] | Potency [15] | Potency [16] | Potency [19] | Potency [17] | Potency [18]

CCOC(CN1CCN(CC(C)C(=O)c2ccccc2)CC1)c1ccccc1 (stereo unspecified)
inactive: activity change, negative = cytotoxicity [1] -17.1% [at 19 µM] | activity, positive = activation [2] 6.71% [at 19 µM] | activity change [3] -0.217% [at 11.8 µM, active compounds read high] | activation [4] 2.43% [at 15.8 µM] | activation [5] 1.41% [at 11.8 µM] | activation [6] -8.35% [at 13.5 µM] | activation [7] 1.1% [at 13.6 µM] | activity change, negative = cytotoxicity [8] 24.1% [at 13.5 µM] | activity change, negative = cytotoxicity [9] 0.0683% [at 13.5 µM] | activity change, negative = cytotoxicity [10] 9.5% [at 13.5 µM] | activation [11] -3.89% [at 13.5 µM] | activation [12] -20.7% [at 15.9 µM] | activity, negative = inhibition [13] -8.62% [at 12.6 µM] | activation [14] -0.405% [at 15.8 µM] | activation [15] -1.09% [at 19 µM] | activity change, negative = inhibition [16] 10.1% [at 18.9 µM] | activity change, negative = inhibition [19] 4.02% [at 19 µM] | Potency [20] | activation [17] -24.3% [at 19 µM] | activity change, negative = inhibition [18] 9.08% [at 18.9 µM]

CCCCCCCCC1CO1 (stereo unspecified)
inactive: Potency [1] | Potency [2] | Potency [3] | outcome [4] | outcome [5] | Potency [6] | Potency [7] | Potency [8] | Potency [9] | Potency [10] | Potency [11] | Potency [12] | Potency [13] | Potency [14] | Potency [15] | Potency [16] | Potency [19] | Potency [17] | Potency [18]

CCCCCC[C@@H](CCC)C(=O)O
inactive: Potency [1] | Potency [2] | Potency [3] | outcome [4] | outcome [5] | Potency [6] | Potency [7] | Potency [8] | Potency [9] | Potency [10] | Potency [11] | Potency [12] | Potency [13] | Potency [14] | Potency [15] | Potency [16] | Potency [19] | Potency [17] | Potency [18]

O=Cc1ccc(F)c(Br)c1
inactive: Potency [1] | Potency [2] | Potency [3] | outcome [4] | outcome [5] | Potency [6] | Potency [7] | Potency [8] | Potency [9] | Potency [10] | Potency [11] | Potency [12] | Potency [13] | Potency [14] | Potency [15] | Potency [16] | Potency [18]

CO[C@H]1O[C@H](CO)[C@@H](O)[C@H](O)[C@H]1O
inactive: Potency [1] | Potency [2] | Potency [3] | outcome [4] | outcome [5] | Potency [6] | Potency [7] | Potency [8] | Potency [9] | Potency [10] | Potency [11] | Potency [12] | Potency [13] | Potency [14] | Potency [15] | Potency [16] | Potency [19] | Potency [20] | Potency [17] | Potency [18]

O=C(CCCl)NCCc1ccccc1
inactive: Potency [1] | Potency [2] | Potency [3] | outcome [4] | outcome [5] | Potency [6] | Potency [7] | Potency [8] | Potency [9] | Potency [10] | Potency [11] | Potency [12] | Potency [13] | Potency [14] | Potency [15] | Potency [16] | Potency [19] | Potency [17] | Potency [18]

O=C1CCCCO1
inactive: Potency [1] | Potency [2] | Potency [3] | outcome [4] | outcome [5] | Potency [6] | Potency [7] | Potency [8] | Potency [9] | Potency [10] | Potency [11] | Potency [12] | Potency [13] | Potency [14] | Potency [15] | Potency [16] | Potency [19] | Potency [17] | Potency [18]

CC(C)CCCCCCOC(=O)CCCCC(=O)OCCCCCCC(C)C
inactive: Potency [1] | Potency [2] | Potency [3] | outcome [4] | outcome [5] | Potency [6] | Potency [7] | Potency [8] | Potency [9] | Potency [10] | Potency [11] | Potency [12] | Potency [13] | Potency [14] | Potency [15] | Potency [16] | Potency [19] | Potency [20] | Potency [18]

CN(C)CCN(Cc1ccsc1)c1ccccn1
inactive: Potency [1] | Potency [2] | Potency [3] | outcome [4] | outcome [5] | Potency [6] | Potency [7] | Potency [8] | Potency [9] | Potency [10] | Potency [11] | Potency [12] | Potency [13] | Potency [14] | Potency [15] | Potency [19] | Potency [20] | Potency [17] | Potency [18]

O=[N+]([O-])c1ccc(F)c(Cl)c1
inactive: Potency [1] | Potency [2] | Potency [3] | outcome [4] | outcome [5] | Potency [6] | Potency [7] | Potency [8] | Potency [9] | Potency [10] | Potency [11] | Potency [12] | Potency [13] | Potency [14] | Potency [15] | Potency [16] | Potency [17] | Potency [18]
